# From PubChem BioAssay (NCI)
# Compounds without any hit were thinned out: in the full panel of roughly 83,000, 20% have a hit.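 In brief: 96-well plates, 48 h treatment, single concentration, percent growth endpoint.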 Unmarked numbers belong to inactive results. Active and inactive are the calls of the source. How the source made its calls: active means growth percent below 10; inactive means the rest.
# Legend:
# Experiment in all cases: NCI-60 one-dose screen, 48 h (100 = growth as untreated, 0 = no growth, -100 = all killed)
# Details in all cases: 10 µM
# SK-MEL-2 melanoma = tested on: SK-MEL-2 melanoma
# EKVX NSCLC = tested on: EKVX NSCLC
# SN12C renal = tested on: SN12C renal
# UO-31 renal = tested on: UO-31 renal
# TK-10 renal = tested on: TK-10 renal
# ACHN renal = tested on: ACHN renal
# CAKI-1 renal = tested on: CAKI-1 renal
# A498 renal = tested on: A498 renal
# CCRF-CEM leukemia = tested on: CCRF-CEM leukemia
# MOLT-4 leukemia = tested on: MOLT-4 leukemia
Structure (SMILES),growth (SK-MEL-2 melanoma),growth (EKVX NSCLC),growth (SN12C renal),growth (UO-31 renal),growth (TK-10 renal),growth (ACHN renal),growth (CAKI-1 renal),growth (A498 renal),growth (CCRF-CEM leukemia),growth (MOLT-4 leukemia)
O=C(CS(=O)(=O)c1oc(-c2ccc(Cl)cc2)nc1S(=O)(=O)c1ccccc1)N1CCCC1,82.8%,74.9%,-26.2% (active),-100% (active),-94.5% (active),-100% (active),-98.7% (active),110%,-45% (active),–
O=C(Cn1cc(CSc2nnc3oc4ccccc4n23)nn1)Nc1cccc(Cl)c1,55.6%,57.6%,76.5%,55.3%,79.3%,66.7%,59.8%,106%,50.6%,–
C=CC(=O)Nc1nc(-c2cccc(NS(=O)(=O)c3cccc4c(N(C)C)cccc34)c2)cs1,-62.7% (active),29%,-56.6% (active),-100% (active),-76.9% (active),-79.8% (active),-87.5% (active),25.7%,-32% (active),–
CC(=O)NCC1=C(C)C=C2C(=O)[C@](C)(O)C3(CC3)C(C)=C21,-74.7% (active),-26.1% (active),-74.7% (active),-32.2% (active),-6.87% (active),-37.4% (active),-31.6% (active),-70.4% (active),51.9%,–
CN(C)c1cccc2c(S(=O)(=O)Nc3cccc(-c4csc(NC(=O)CCCCCN5CCN(c6cc7c(cc6F)C(=O)N(C6CCC(=O)NC6=O)C7=O)CC5)n4)c3)cccc12 (configuration not stated),108%,80.8%,85.8%,70%,97.4%,97.8%,79.4%,95.7%,66.3%,–
COc1ccc(-c2nc(S(=O)(=O)c3ccc(C)cc3)c(S(C)(=O)=O)o2)cc1,-62.4% (active),36.8%,-73.3% (active),-100% (active),-100% (active),-100% (active),-100% (active),116%,-50.5% (active),–
O=C(Nc1ccncc1)c1ccc(-n2c(=O)[nH]c3ccccc3c2=O)cc1,91.9%,94.2%,90.5%,87.3%,103%,96.2%,87.3%,114%,-31.5% (active),–
CCCS(=O)(=O)c1oc(-c2ccc(F)cc2)nc1S(=O)(=O)c1ccc(F)cc1,36.7%,82.8%,-85.4% (active),-100% (active),-97.2% (active),-100% (active),-92.2% (active),113%,-51.3% (active),–
O=C(NCCCCC(c1ccc(F)cc1)c1ccc(F)cc1)NCCCc1cccnc1,-1.41% (active),27.4%,23.9%,26.2%,46.2%,37.5%,29.8%,84.2%,-25.4% (active),–
C=C1CC[C@H](C(=C)C)[C@H]2C=C(C)C(=O)C3=C(C(=O)[C@@](C)(O)C3)[C@H]12,-88.6% (active),-78.5% (active),-50.8% (active),-99.8% (active),-97% (active),-98.3% (active),-78.9% (active),-93.2% (active),-5.05% (active),–
CCCCSc1nc(Nc2ccc(/C(C)=N/NC(N)=S)cc2)c(C#N)c(-c2ccccc2)n1,90.4%,62.5%,19.8%,11.8%,48.8%,14.3%,33.5%,42.1%,49.2%,47.3%
Cc1ccc(CNC(=O)Cc2ccc3c(c2)CN(C2CCC(=O)NC2=O)C3=O)cc1 (configuration not stated),0.232% (active),54.5%,4.57% (active),-21.3% (active),33.2%,30.5%,52.6%,-9.84% (active),8.32% (active),-24.9% (active)
Cn1c(O)c(N=Nc2nc(-c3cc4ccccc4oc3=O)cs2)c2cc(Br)ccc21,31.8%,65.4%,73.8%,77.9%,56.8%,35.4%,75.7%,16.5%,97.7%,104%
CC(C)NC(=O)c1cc(-c2ccc(NC(=O)Nc3ccc(N4CCN(C)CC4)c(C(F)(F)F)c3)cc2)nc2cccnc12,-81.9% (active),-92.4% (active),-92.9% (active),-97.4% (active),-93.6% (active),-100% (active),-93.6% (active),-97.7% (active),-43.6% (active),–
C#Cc1ccc(S(=O)(=O)Nc2cccc(-c3csc(NC(C)=O)n3)c2)cc1,81.5%,57.9%,79%,-81.1% (active),81.7%,82.6%,65.3%,96%,49.5%,–
Cc1ccc(/C=C(\C#N)n2nnc3c(F)cccc32)cc1,16.5%,28.8%,4.19% (active),15.2%,0.416% (active),19.7%,21.8%,71.8%,10.1%,–
CCN1CCN(c2ccc(NC(=O)Nc3ccc(-c4cc(C(=O)NC)c5ncccc5n4)cc3)cc2C(F)(F)F)CC1,-72.8% (active),-100% (active),-96.5% (active),-100% (active),-98.9% (active),-100% (active),-100% (active),-98.4% (active),-52.5% (active),–
CN1CCN(c2ccc(Nc3nc(N4CCN(S(=O)(=O)c5ccc(F)cc5)CC4)c4sccc4n3)cc2)CC1,-72.7% (active),-89.5% (active),-86.4% (active),-87.1% (active),-77.9% (active),-100% (active),-96.3% (active),-94.3% (active),-1.97% (active),–
O=c1oc2ccccc2cc1-c1csc(N=Nc2c(O)[nH]c3ccc(Br)cc23)n1,60.3%,73.7%,85.3%,82.7%,86.8%,48.8%,84.5%,54.1%,99.8%,103%
CC1(c2ccccc2)NC(=O)N(CC(=O)Nc2ccc(C(=O)/C=C/c3ccc(Cl)cc3)cc2)C1=O (configuration not stated),34%,30.3%,19.4%,22.7%,67.9%,13.4%,21.4%,76.7%,7.4% (active),-4.5% (active)
O=C(Cn1nc(-c2ccccc2)ccc1=O)NNC(=S)NC1CCCCC1,109%,98.6%,101%,81.2%,109%,102%,98.6%,121%,103%,106%
CN1CCN(c2ccc(Nc3nc(NCCCNC(=O)c4ccccc4)c4sccc4n3)cc2)CC1,114%,89.9%,84.4%,74.9%,117%,60.1%,72.5%,141%,25.2%,–
O=C1CCC(N2Cc3c(NCc4ccc(-c5ccccc5)cc4)cccc3C2=O)C(=O)N1 (configuration not stated),101%,84.2%,73.8%,45.3%,79.1%,73.2%,82.8%,70.5%,19.9%,13.4%
[2H]C([2H])([2H])Oc1ccc2ncc(C#Cc3cncc(C(=O)Nc4ccc(CN5CCN(C)CC5)c(C(F)(F)F)c4)c3)n2n1,-92.7% (active),-60% (active),-78.2% (active),-85.2% (active),-53.4% (active),-88.9% (active),-78.7% (active),-50.6% (active),0.607% (active),-13.6% (active)
O=C(CSc1nnc(-c2ccc3nc(-c4ccccc4)[nH]c3c2)o1)Nc1ccc(Br)cc1,81.2%,81.4%,45.8%,74.4%,81.3%,63%,76.2%,101%,39.4%,16.8%
Cc1ccc(C(C)C)cc1NC(=O)c1ccccc1O,25.4%,49.7%,37.8%,16.6%,69.4%,44.7%,32.3%,67.8%,24.5%,–
CNC(=O)c1cccc(N2CCc3c2ccc(NC(=O)Nc2ccc(N4CCN(C)CC4)c(C(F)(F)F)c2)c3F)c1,-53.2% (active),-87% (active),-91.5% (active),-100% (active),-94.7% (active),-100% (active),-81.5% (active),39.3%,-42.1% (active),–
